The values that follow come from PubChem BioAssay (Tox21).

Where “and” joins values, the source holds several entries; their conditions need not be identical. Identical values can stand only once. A number with no mark means an inactive call. Inconclusive results are not listed. Calls of active or inactive are those of the source. Unless noted, the call rests on the fitted dose curve; in most records, active means well fitted curve in the direction sought with a large enough effect in the repeat runs; inconclusive means weak or mixed curves; inactive means no such curve, though single readings can be large; an effect the other way counts as inactive or inconclusive.

The nature of experiment [1]: qHTS assay for small molecules that induce genotoxicity in human embryonic kidney cells expressing luciferase-tagged ATAD5 (AID 651632). Further: nearly all actives have a fitted effect of over 15% in size. The method, boiled down:
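Test compounds were delivered by pin tool onto HEK293T reporter cells (2,000/well) expressing ATAD5 fused to luciferase. After 16 hr at 37C, 5% CO2, Amplite was added for 30 min at room temperature and luminescence was measured.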

The nature of experiment [2]: qHTS assay to test for compound auto fluorescence at 590 nm (red) in HepG2 cells (AID 720674). The essentials: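 Fluorescence at 590 nm emission following 540 nm excitation was recorded from HepG2 wells one hour after compound transfer, with DMSO-only wells as vehicle and Rose Bengal sodium equivalency as the scale.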
(In general: qHTS replaces the single test concentration by a dilution series.)

Experiment [3] is described as follows: qHTS assay to test for compound auto fluorescence at 460 nm (blue) in HEK293 cells (AID 720678). The method, boiled down:
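HEK293, 2,000 cells/well, 10% dialyzed FBS; attach 4-5 hr 37C; pin compound or DMSO; o/n 37C/5% CO2; fluorescence 405/460 nm; triamterene-equivalent units.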

Experiment [4] can be described thus: qHTS assay to test for compound auto fluorescence at 460 nm (blue) in HEK293 cell free culture (AID 720681). The essentials: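 Compounds were added to cell-free DMEM with 10% FBS and fluorescence read directly. The blue channel used 405 nm excitation and 460 nm emission, with triamterene as the reference fluorophore.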
Experiment [5] in a line: qHTS assay to test for compound auto fluorescence at 535 nm (green) in HEK293 cell free culture (AID 720682). The essentials: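 Steps: dispense DMEM/10% FBS into empty wells; pin in compound or DMSO; measure fluorescence at 485/535 nm. Values are fluorescein equivalents.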
Experiment [6] is described as follows: qHTS assay to test for compound auto fluorescence at 590 nm (red) in HEK293 cell free culture (AID 720683). The essentials:
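Cell-free wells of DMEM with 10% FBS received compound, and intrinsic fluorescence was read at excitation/emission 540/590 nm. Values expressed as equivalence to Rose Bengal sodium.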

Experiment [7] in a line: qHTS assay to test for compound auto fluorescence at 590 nm (red) in HepG2 cell free culture (AID 720684). The essentials: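 Rose Bengal sodium served as the reference for red signal. Test compounds were dispensed into serum-containing MEM (10% FBS) without cells, and plates were read at 540/590 nm.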
Experiment [8] can be described thus: qHTS assay to test for compound auto fluorescence at 460 nm (blue) in HepG2 cell free culture (AID 720685). The essentials:
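Cell-free plates of MEM plus 10% FBS received 23 nL compound or DMSO vehicle; blue-channel (405/460 nm) intensity scored against triamterene as reference fluorophore.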

The nature of experiment [9]: qHTS assay to test for compound auto fluorescence at 535 nm (green) in HepG2 cell free culture (AID 720686).
Experiment [10] can be described thus: qHTS assay to test for compound auto fluorescence at 460 nm (blue) in HepG2 cells (AID 720687). The essentials:
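HepG2 cells in MEM with 10% FBS, attached overnight at 37 C, were exposed to compound or DMSO for 1 hr at 37 C, 5% CO2. Blue fluorescence was read at 405/460 nm, with triamterene as reference fluorophore.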

Experiment [11] can be described thus: qHTS assay for identifying genotoxic compounds that show differential cytotoxicity against isogenic chicken DT40 cell lines with known DNA damage response pathways - Rev3 mutant cell line (AID 743014). Further: potency means the concentration at half of the fitted maximal effect; nearly all actives have a fitted effect of over 55% in size.
The nature of experiment [12]: qHTS assay to identify small molecule antagonists of the estrogen related receptor signaling pathway with the pleiotropic PPARgamma coactivator (PGC) from Tox21 10K library (AID 1224841; call rule not given here; further: potency means the concentration at half of the fitted maximal effect; actives are mostly falling curves and most rising ones were filed inactive; nearly all actives have a fitted effect of over 50% in size). The essentials:
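In the PGC/ERR line, DMSO solutions of test chemicals are pin-delivered to 2,000 cells/well six hours after dispensing. Following eighteen hours' incubation, One-Glo reagent is added and luminescence recorded.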

For experiment [13], the target named is Thyrotropin receptor (Homo sapiens) (UniProt P16473). Put plainly: qHTS assay to identify small molecule agonists of the thyroid stimulating hormone receptor (TSHR) signaling pathway (AID 1224843; calls by dose curve; further: nearly all actives have a fitted effect of over 45% in size). The essentials: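 HEK293/TSHR, 800 cells/well; cpd 30 min RT; add cAMP-d2 + anti-cAMP-cryptate, 1 h RT; fluorescence read on plate reader. 15-pt titration, n=3.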
Sequence of Thyrotropin receptor (Homo sapiens) (P16473 whole entry, looked up): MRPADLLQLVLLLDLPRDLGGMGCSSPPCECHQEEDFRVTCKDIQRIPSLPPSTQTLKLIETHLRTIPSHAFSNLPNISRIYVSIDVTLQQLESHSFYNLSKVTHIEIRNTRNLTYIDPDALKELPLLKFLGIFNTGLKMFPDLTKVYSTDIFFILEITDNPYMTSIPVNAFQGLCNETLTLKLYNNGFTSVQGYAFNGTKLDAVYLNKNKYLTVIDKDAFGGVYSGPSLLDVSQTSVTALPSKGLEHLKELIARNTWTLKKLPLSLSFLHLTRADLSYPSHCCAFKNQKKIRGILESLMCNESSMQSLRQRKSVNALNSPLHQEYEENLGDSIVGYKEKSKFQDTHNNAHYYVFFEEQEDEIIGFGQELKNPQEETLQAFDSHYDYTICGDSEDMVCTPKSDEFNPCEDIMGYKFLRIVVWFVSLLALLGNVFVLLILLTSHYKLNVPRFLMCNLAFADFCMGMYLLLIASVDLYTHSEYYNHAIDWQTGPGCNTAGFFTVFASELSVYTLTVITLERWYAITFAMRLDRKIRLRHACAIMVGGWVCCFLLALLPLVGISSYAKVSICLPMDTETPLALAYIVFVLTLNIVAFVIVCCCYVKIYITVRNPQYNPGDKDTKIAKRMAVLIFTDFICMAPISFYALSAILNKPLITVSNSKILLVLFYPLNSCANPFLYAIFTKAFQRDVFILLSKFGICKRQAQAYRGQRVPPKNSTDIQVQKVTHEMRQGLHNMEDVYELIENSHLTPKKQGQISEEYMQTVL

Experiment [14] is described as follows: qHTS assay to identify small molecule agonists of H2AX - cell viability counter screen (AID 1224847; calls by dose curve; further: nearly all actives have a fitted effect of over 30% in size; further: potency means the concentration at half of the fitted maximal effect). The essentials:
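We seed wild-type CHO-K1 cells overnight, treat them for 3 hr at 37C with compounds in 15-concentration series, and quantify remaining viability by CellTiter-Glo luminescence.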

A short description of experiment [15]: qHTS RealTime-Glo MT Cell Viability Assay in HEK293 cells - 8 hour (AID 1224887). Further: nearly all actives have a fitted effect of over 50% in size. Further: potency means the concentration at half of the fitted maximal effect. The method, boiled down: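 Measured as luminescence from the same continuously cultured HEK293 wells at successive time points (0, 8, 16, 24, 32, 40 h) after compound addition. Reagent present from seeding; dosing at 5 h; incubation 37 C.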
Experiment [16] concerns the target Estrogen receptor (Homo sapiens) (UniProt P03372). As to the kind of experiment: qHTS assay to identify small molecule antagonists of the estrogen receptor alpha (ER-alpha) signaling pathway using the BG1 cell line in the presence of 0.1 nM 17-beta-estradiol (AID 1259244). Further: nearly all actives have a fitted effect of over 50% in size. Further: potency means the concentration at half of the fitted maximal effect. The method, boiled down:
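Seeding of stripped-serum-adapted VM7Luc4E2 cells, 24 h attachment, compound transfer, then 0.1 nM final 17beta-estradiol; after 22 h incubation, ONE-Glo reagent and luminescence reading.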

Experiment [17] concerns the target Estrogen receptor beta (Homo sapiens) (UniProt Q92731). Put plainly: qHTS assay to identify small molecule agonists of the estrogen receptor beta (ER-beta) signaling pathway (AID 1259377; active means well fitted activation curve with a large enough effect in the signal ratio in the repeat runs, not every such curve was filed as active; the % refers to the signal ratio). The method, boiled down:
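A UAS-controlled beta-lactamase reporter in ER-beta-UAS-bla HEK293T cells reports receptor activation. Compounds act for 16 hr at 37C in 2% charcoal-stripped serum, and a FRET substrate is read by fluorescence after 2 hours.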

Experiment [18] deals with Thyrotropin-releasing hormone receptor (Homo sapiens) (UniProt P34981). Put plainly: qHTS assay to identify small molecule antagonists of the thyrotropin-releasing hormone receptor (TRHR) signaling pathway (AID 1346877; active means well fitted inhibition curve with a large enough effect in the repeat runs, not every such curve was filed as active; further: series mostly up to about 51 µM). The method, boiled down:
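Human TRHR in HEK293 cells; inhibition of the intracellular calcium rise triggered by 1 nM TRH was followed by fluorescence over 3 min. Compounds were run at 15 concentrations, three replicates each.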

The nature of experiment [19]: qHTS assay to identify small molecule agonists of the estrogen receptor beta (ER-beta) signaling pathway - cell viability counter screen (AID 1259380). Further: potency means the concentration at half of the fitted maximal effect; nearly all actives have a fitted effect of over 30% in size. The essentials:
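In this qHTS counter screen, HEK293T cells carrying an ER-beta/UAS beta-lactamase reporter, grown in 2% charcoal-stripped FBS, received compound for 16 hr; ATP-based CellTiter-Glo luminescence was then read after 30 min at room temperature.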

Experiment [20] can be described thus: qHTS assay to identify small molecule agonists of the progesterone receptor (PR) signaling pathway - cell viability counter screen (AID 1346799; calls by dose curve; further: potency means the concentration at half of the fitted maximal effect; nearly all actives have a fitted effect of over 45% in size). The essentials: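 Counter screen for cytotoxicity: compound-treated PR-UAS-bla HEK293T cells (16 hr, 37C, 5% CO2) were assayed with CellTiter-Glo, luminescence measured after 30 min at room temperature.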

Sequence of Thyrotropin-releasing hormone receptor (Homo sapiens) (P34981 whole entry, looked up): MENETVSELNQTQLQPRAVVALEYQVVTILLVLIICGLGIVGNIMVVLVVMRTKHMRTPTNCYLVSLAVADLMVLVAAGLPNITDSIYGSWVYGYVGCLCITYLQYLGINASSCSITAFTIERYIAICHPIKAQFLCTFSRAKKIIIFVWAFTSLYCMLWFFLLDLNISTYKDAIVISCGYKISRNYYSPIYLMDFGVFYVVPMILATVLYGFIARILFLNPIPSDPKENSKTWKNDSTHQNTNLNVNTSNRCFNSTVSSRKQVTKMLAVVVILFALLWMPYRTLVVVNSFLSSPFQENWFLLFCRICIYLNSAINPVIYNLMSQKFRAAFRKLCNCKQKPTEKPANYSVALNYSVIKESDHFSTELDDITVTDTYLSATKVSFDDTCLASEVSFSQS
Sequence of Estrogen receptor (Homo sapiens) (P03372 whole entry, looked up): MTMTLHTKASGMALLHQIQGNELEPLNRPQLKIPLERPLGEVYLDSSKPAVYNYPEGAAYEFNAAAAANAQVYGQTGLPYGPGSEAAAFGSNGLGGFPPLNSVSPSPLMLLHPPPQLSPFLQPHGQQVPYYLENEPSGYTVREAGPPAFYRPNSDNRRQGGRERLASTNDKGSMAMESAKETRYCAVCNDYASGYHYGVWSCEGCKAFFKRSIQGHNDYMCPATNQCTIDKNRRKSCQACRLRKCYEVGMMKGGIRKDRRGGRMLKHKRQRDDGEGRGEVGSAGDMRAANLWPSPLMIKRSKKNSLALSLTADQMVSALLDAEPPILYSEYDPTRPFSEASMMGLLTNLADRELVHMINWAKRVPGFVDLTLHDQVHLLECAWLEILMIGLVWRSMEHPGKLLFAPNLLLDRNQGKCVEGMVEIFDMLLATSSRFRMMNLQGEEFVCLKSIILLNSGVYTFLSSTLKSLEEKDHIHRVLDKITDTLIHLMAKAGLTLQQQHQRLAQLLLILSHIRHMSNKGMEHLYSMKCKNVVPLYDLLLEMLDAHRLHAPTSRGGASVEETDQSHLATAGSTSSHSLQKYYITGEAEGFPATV
Sequence of Estrogen receptor beta (Homo sapiens) (Q92731 whole entry, looked up): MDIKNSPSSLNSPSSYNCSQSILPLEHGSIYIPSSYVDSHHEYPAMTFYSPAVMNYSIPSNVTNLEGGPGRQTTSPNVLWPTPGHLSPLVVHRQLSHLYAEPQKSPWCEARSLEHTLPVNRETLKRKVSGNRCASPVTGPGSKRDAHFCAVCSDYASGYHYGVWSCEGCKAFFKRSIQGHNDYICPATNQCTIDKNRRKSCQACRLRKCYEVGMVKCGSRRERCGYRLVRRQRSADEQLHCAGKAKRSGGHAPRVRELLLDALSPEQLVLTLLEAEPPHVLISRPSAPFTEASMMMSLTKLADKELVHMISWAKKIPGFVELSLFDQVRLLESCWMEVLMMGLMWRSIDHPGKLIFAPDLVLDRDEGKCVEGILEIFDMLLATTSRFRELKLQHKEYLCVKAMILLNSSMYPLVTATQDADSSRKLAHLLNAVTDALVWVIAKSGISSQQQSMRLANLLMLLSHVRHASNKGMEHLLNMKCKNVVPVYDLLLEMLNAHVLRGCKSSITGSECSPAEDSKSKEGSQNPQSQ

As to `CC1COC(Cn2cncn2)(c2ccc(Oc3ccc(Cl)cc3)cc2Cl)O1` (stereo not given), the Potency result in experiment [1], in [3], in experiment [4], in experiment [5], in experiment [8] and in [9] was “inactive” in each case. Also, the Potency entry in experiment [10] and in [13] was “inactive” each time. In addition, the call in experiment [2], in [6], in [7] and in [17] was inactive. Further, the Potency in [11] was 0.686 µM (active); in experiment [12] it was 8.63 µM (active); in [14] it was 101 µM (active); in [15] it was 21.9 µM (active); in [16] it was 10.9 µM (active).
As to `O=[N+]([O-])c1c(Cl)c(Cl)cc(Cl)c1Cl`, the Potency result in experiment [1], in experiment [3], in [4], in experiment [5], in [8] and in experiment [9] was “inactive” in each case. Moreover, the Potency entry in experiment [10] and in experiment [16] was “inactive” in each case. For the same compound, the result in experiment [2], in [6] and in [7] was inactive.
With `COc1cc(OC)c(OC)cc1C=O`, the Potency result in experiment [1], in [3], in [4], in experiment [5], in experiment [8] and in experiment [9] was “inactive” throughout. The Potency entry in experiment [10], in experiment [13], in experiment [14] and in [15] was “inactive” each time. Moreover, the result in [2], in experiment [6], in experiment [7] and in [18] was inactive. For the same compound, the Potency is 34.3 µM (active) in [11], 21.9 µM (active) in experiment [12] and 59.3 µM (active) in experiment [16].
Take `O=C(Nc1ccccc1-c1ccc(Cl)cc1)c1cccnc1Cl`: the Potency result in [1], in [4], in experiment [5], in [8], in experiment [9] and in [10] was “inactive” throughout. Further, the compound was classed as inactive in experiment [2], in experiment [6], in experiment [7], in [17] and in experiment [18]. Further, the Potency in [11] was 67.4 µM (active); in [12], 64.8 µM (active); in experiment [19], 14.5 µM (active).
On to `CN1CSC(=S)N(C)C1`, for which the Potency entry in experiment [1], in experiment [3], in experiment [4], in [5], in [8] and in experiment [9] was “inactive” throughout. In addition, the Potency entry in experiment [10], in experiment [13] and in experiment [15] was “inactive” throughout. In addition, the outcome in [2], in experiment [6], in [7] and in [18] was inactive. Also, the Potency in experiment [11] was 5.42 µM (active) and 5.43 µM (active); in experiment [14], 56.4 µM (active); in [16], 13.6 µM (active) and 17.2 µM (active); in experiment [19], 4.31 µM (active) and 9.66 µM (active); in [20] it was 24.3 µM (active).
`COc1ccc(C(c2ccc(OC)cc2)C(Cl)(Cl)Cl)cc1`: the Potency result in [1], in [4], in experiment [5], in [8], in experiment [9] and in [10] was “inactive” each time. The result in [2], in experiment [6], in [7] and in experiment [18] was inactive. The figures for the Potency in [11], in experiment [12] and in [14] were 44.4 µM (active), 8.58 µM (active) and 50.2 µM (active), respectively.
